Among the test systems are DU-145 prostate; K-562 leukemia; MALME-3M melanoma; MDA-MB-231 breast; RXF 393 renal; SF-268 CNS; SF-295 CNS; SF-539 CNS; UACC-257 melanoma; M14 melanoma; HCT-15 colon; HT29 colon; SNB-75 CNS; SNB-19 CNS; U251 CNS; PC-3 prostate; SK-MEL-5 melanoma; UACC-62 melanoma; LOX IMVI melanoma; SK-MEL-28 melanoma.
What all share (assay): NCI-60 one-dose screen, 48 h (100 = growth as untreated, 0 = no growth, -100 = all killed)
Conditions in all cases: 10 µM unless noted

Data on seven compounds can be found in PubChem BioAssay (NCI).

This is part of a sample that, as a whole, favours compounds with a hit. Of some 83,000 tested, about 20% had one in any assay.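 Compound tested at a single concentration for 48 hours in 96-well plates; a percent growth value below 10 was scored as active.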 Values without a mark were called inactive. Active and inactive are the calls of the source.

In the case of `CN1CCN(Cc2ccc(NC(=O)c3cncc(C#Cc4cnc5ccc(N)nn45)c3)cc2C(F)(F)F)CC1`, the growth in the experiment with DU-145 prostate is 17.7%; in the experiment on K-562 leukemia it was 6.78% (active); in the experiment on MALME-3M melanoma, -36.6% (active); with MDA-MB-231 breast it was 2.36% (active); in the experiment with RXF 393 renal it was -9.41% (active); in the experiment on SF-268 CNS, 6.31% (active). The growth was 53.8% in the experiment on SF-295 CNS; 3.36% (active) in the experiment on SF-539 CNS; 55.3% in the experiment on UACC-257 melanoma; -1.8% (active) in the experiment with M14 melanoma; 49.5% with HCT-15 colon; 5.96% (active) in the experiment with HT29 colon. Also, the growth is 57.7% in the experiment with SNB-75 CNS; 35% with SNB-19 CNS; 54.6% in the experiment with U251 CNS; 36.9% in the experiment with PC-3 prostate; 60.8% in the experiment on SK-MEL-5 melanoma; 70.8% with UACC-62 melanoma. Further, the growth was -63% (active) in the experiment on LOX IMVI melanoma and 41.2% with SK-MEL-28 melanoma.
As to `COc1ccc(N2CCN(C3=C(Cl)C(=O)c4ncccc4C3=O)CC2)cc1`, the growth in the experiment on DU-145 prostate was 5.58% (active); with K-562 leukemia it was 6.59% (active); in the experiment on MALME-3M melanoma, 23.7%; in the experiment on MDA-MB-231 breast, 62.5%; with RXF 393 renal, 15.2%; in the experiment with SF-268 CNS, 86%. The growth in the experiment on SF-295 CNS is 108%; in the experiment on SF-539 CNS, 89.6%; with UACC-257 melanoma it was 24.6%; in the experiment on M14 melanoma it was 45.6%; in the experiment with HCT-15 colon it was 17.1%; in the experiment on HT29 colon, 87.3%. In addition, the growth in the experiment with SNB-75 CNS is 85.2%; in the experiment on SNB-19 CNS, 94.7%; in the experiment on U251 CNS it was 90.9%; with PC-3 prostate it was 68.1%; in the experiment on SK-MEL-5 melanoma, 95%; in the experiment on UACC-62 melanoma, 69.3%. Further, the growth in the experiment on LOX IMVI melanoma was 21%; in the experiment with SK-MEL-28 melanoma it was 78.3%.
Consider `CCCCc1nc2c(N)nc3ccccc3c2n1Cc1ccc(OC)cc1`, for which the growth with DU-145 prostate was 83.4%; in the experiment on K-562 leukemia it was 23.2%; in the experiment on MALME-3M melanoma, 87.6%; in the experiment on MDA-MB-231 breast, 75.8%; in the experiment on RXF 393 renal, 58.4%; in the experiment with SF-268 CNS it was 81.1%. Moreover, the growth is 56.5% in the experiment with SF-295 CNS; 84.2% in the experiment with SF-539 CNS; 72% in the experiment on UACC-257 melanoma; 67.3% in the experiment with M14 melanoma; 58.3% in the experiment on HCT-15 colon; 32.9% with HT29 colon. Further, the growth in the experiment with SNB-75 CNS was 66.2%; with SNB-19 CNS, 76%; in the experiment on U251 CNS, 67.9%; with PC-3 prostate, 43.5%; in the experiment with SK-MEL-5 melanoma, 47.3%; in the experiment on UACC-62 melanoma, 68.2%. In addition, in the experiment with SK-MEL-28 melanoma, the growth is 90.2%.
Take `COc1ccc(/C=N/NC(=O)c2c(N)nn(C)c2Nc2ccccc2)cc1`: the growth in the experiment on DU-145 prostate was 76.3%; in the experiment on K-562 leukemia it was 19.2%; in the experiment on MALME-3M melanoma, 44.7%; in the experiment with MDA-MB-231 breast it was 65.1%; in the experiment with RXF 393 renal it was 37.3%; with SF-268 CNS, 58.6%. The growth in the experiment on SF-295 CNS is 9.85% (active); in the experiment with SF-539 CNS it was 40.2%; in the experiment on UACC-257 melanoma it was 56.4%; in the experiment with M14 melanoma it was 13%; in the experiment on HCT-15 colon, 19.1%; with HT29 colon it was 18.6%. Further, the growth was 35.1% in the experiment on SNB-75 CNS; 36.8% in the experiment on SNB-19 CNS; 33.3% with U251 CNS; 55.9% with PC-3 prostate; 57.2% in the experiment with SK-MEL-5 melanoma; 23.7% with UACC-62 melanoma. Besides, the growth in the experiment on SK-MEL-28 melanoma is 57.5%.
In the case of `O=C(CCCCCCNC(=O)C(O)(O)C(F)(F)F)Nc1ccc(Cl)cc1`, the growth in the experiment on DU-145 prostate was 17.6%; in the experiment with K-562 leukemia, 14.4%; in the experiment with MALME-3M melanoma, 9.88% (active); in the experiment on MDA-MB-231 breast, 36.2%; with RXF 393 renal, -23.7% (active); with SF-268 CNS, 22%. For the same compound, the growth was 0.336% (active) in the experiment with SF-295 CNS; 28.6% in the experiment on SF-539 CNS; 31% in the experiment with UACC-257 melanoma; 34.4% in the experiment on M14 melanoma; 39.1% with HCT-15 colon; 5.13% (active) in the experiment with HT29 colon. In addition, the growth in the experiment on SNB-75 CNS is 42.5%; in the experiment on SNB-19 CNS, 31.7%; in the experiment with U251 CNS, 13.9%; with PC-3 prostate, 35.3%; in the experiment on SK-MEL-5 melanoma it was -28% (active); in the experiment on UACC-62 melanoma, -18.8% (active). In addition, the growth with LOX IMVI melanoma was 4.18% (active); in the experiment with SK-MEL-28 melanoma it was 27%.
As for `C(=N\Nc1nc(N/N=C/c2ccc3c(c2)OCO3)nc(N2CCCCC2)n1)/c1ccc2c(c1)OCO2`, the growth was 99.8% in the experiment on DU-145 prostate; 41.1% in the experiment with K-562 leukemia; 120% in the experiment on MALME-3M melanoma; 90.7% in the experiment with MDA-MB-231 breast; 79.7% in the experiment with RXF 393 renal; 100% in the experiment with SF-268 CNS. Besides, the growth is 77.8% in the experiment on SF-295 CNS; 87.6% in the experiment on SF-539 CNS; 108% in the experiment on UACC-257 melanoma; 97.3% with M14 melanoma; 33.8% in the experiment with HCT-15 colon; 38.2% with HT29 colon. The growth with SNB-75 CNS was 113%; in the experiment with SNB-19 CNS, 80.3%; in the experiment with U251 CNS it was 81.4%; with PC-3 prostate, 73.6%; in the experiment on SK-MEL-5 melanoma it was 96.8%; in the experiment with UACC-62 melanoma it was 102%. Moreover, the growth in the experiment with LOX IMVI melanoma was 47.9%; in the experiment with SK-MEL-28 melanoma, 109%.
Turning to `Brc1ccc(-c2cc(-c3ccc4c(c3)OC=CO4)n[nH]2)s1`, the growth with DU-145 prostate is 99.1%; in the experiment with K-562 leukemia, 31.5%; in the experiment with MALME-3M melanoma, 70.3%; in the experiment on MDA-MB-231 breast, 90.8%; in the experiment on RXF 393 renal, 101%; in the experiment with SF-268 CNS, 89%. The growth in the experiment on SF-295 CNS is 82.6%; in the experiment on SF-539 CNS, 85.2%; with UACC-257 melanoma it was 90.7%; in the experiment on M14 melanoma it was 75.3%; in the experiment on HCT-15 colon, 61.9%; in the experiment on HT29 colon it was 74.1%. Moreover, the growth in the experiment with SNB-75 CNS was 74%; with SNB-19 CNS, 91.7%; in the experiment with U251 CNS, 88.8%; with PC-3 prostate, 101%; with SK-MEL-5 melanoma it was 89.4%; with UACC-62 melanoma it was 83.2%. The growth in the experiment on LOX IMVI melanoma was 89.9%; in the experiment with SK-MEL-28 melanoma, 91.6%.
